High-throughput results as filed in PubChem.
Most compounds without a hit are left out; they make up all but 5.9% or so of the library.
GALK inh = qHTS Assay for Inhibitors of Human Galactokinase (GALK) | P51570 | Purified GALK, Kinase-Glo residual ATP luminescence | Potency, µM (series often up to 57.5 µM), for the others: at the top dose activity change, negative = inhibition, hits mostly inhibitors | 0.007% of 270,000 active; further: potency means the concentration at half of the fitted maximal effect
Target sequence (P51570 whole entry, looked up): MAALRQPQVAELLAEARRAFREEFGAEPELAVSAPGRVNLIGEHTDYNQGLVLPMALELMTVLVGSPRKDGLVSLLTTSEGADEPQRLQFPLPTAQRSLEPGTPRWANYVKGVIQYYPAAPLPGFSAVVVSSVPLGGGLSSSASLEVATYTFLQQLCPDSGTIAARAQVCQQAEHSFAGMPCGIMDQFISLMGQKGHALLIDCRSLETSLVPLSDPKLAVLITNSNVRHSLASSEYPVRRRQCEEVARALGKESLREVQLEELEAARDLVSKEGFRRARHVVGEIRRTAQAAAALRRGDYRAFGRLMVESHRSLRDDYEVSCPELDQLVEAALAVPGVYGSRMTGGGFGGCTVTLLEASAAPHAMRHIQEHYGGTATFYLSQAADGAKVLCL
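Kinase-Glo Plus luminescence measured ATP left after a 1 h room-temperature reaction. The reaction used 5 nM GALK, 100 uM galactose and 35 uM ATP at pH 8.0 (20 mM HEPES, 5 mM MgCl2, 60 mM NaCl, 1 mM DTT, 0.01% BSA).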
FBPA coupling cs = qHTS Assay for Inhibitors of Fructose-1,6-bisphosphate Aldolase from Giardia Lamblia: Coupling assay counterscreen. coupling enzyme system counterscreen, AmpLite Red fluorescence. activity change, negative = inhibition, % at 58.2 µM, hits read low. 0.67% of 290,000 active. AID 2472, 2010; in the data active means activity change below about -30%
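Activity here indicates interference with the coupling reaction, not aldolase inhibition. Compounds at 57.5 uM final met coupling enzymes for 10 min at RT; substrate and AmpLite Red detection followed, with a 525/598 nm fluorescence read after 20 min.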
Gal4-VP16 FLuc = VP16 counterscreen qHTS for inhibitors of ROR gamma transcriptional activity; Drosophila S2 Gal4-VP16 UAS-luciferase, luminescence, 20 h; Potency, µM (top dose mostly 53.6 µM), inactives show at the top dose activity, negative = inhibition, most hits filed as inhibitors; 3.5% of 310,000 active; AID 2546, 2010;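 further: Gal4-VP16 expression switched on by copper sulfate through the metallothionein promoter; potency means the concentration at half of the fitted maximal effect; nearly all actives have a fitted effect of over 50% in size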
RORgamma inh = qHTS for inhibitors of ROR gamma transcriptional activity; 5.4% of 310,000 active; Nuclear receptor ROR-gamma (Mus musculus), P51450; Drosophila S2 Gal4-RORgamma UAS-luciferase reporter, 20 h; Potency, µM (top dose mostly 53.6 µM), inactives show top-dose activity change, negative = inhibition, actives largely listed as inhibitors; further: potency means the concentration at half of the fitted maximal effect; nearly all actives have a fitted effect of over 60% in size
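Drosophila Schneider cells stably carrying a metallothionein-driven Gal4 DBD–ROR gamma fusion and a UAS-Photinus luciferase reporter were exposed to compound for 1 hr, then induced with copper sulfate (700 uM final) for 20 hr at ambient temperature before luminescence reading.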
TrxR1 substrate = qHTS Assay for Substrates of Mammalian Selenoprotein Thioredoxin Reductase 1 (TrxR1): qHTS. Thioredoxin reductase 1, cytoplasmic (Rattus norvegicus), O89049. purified TrxR1 substrate turnover, NADPH consumption readout. Potency, µM (titrated, usually from 114 µM), without a hit: at the top dose activity change, negative = substrate turnover. 0.01% of 390,000 active; further: potency means the concentration at half of the fitted maximal effect; nearly all actives have a fitted effect of over 50% in size
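Rat TrxR1, dispensed at 90 nM, was prereduced with 400 uM NADPH (final) for 5 min at ~22 deg C, then incubated with compound 15 min before 400 uM selenite. A first-read NADPH fluorescence drop versus no-compound background flagged substrates.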
rTrxR1 inhibitor = qHTS Assay for Inhibitors of Mammalian Selenoprotein Thioredoxin Reductase 1 (TrxR1): qHTS | Thioredoxin reductase 1, cytoplasmic (Rattus norvegicus), O89049 | recombinant rTrxR1, NADPH fluorescence consumption, selenite substrate | Potency, µM (top dose mostly 114 µM), inactives show at the highest dose activity change, negative = inhibition, usual class: inhibitors | 1% of 390,000 active | AID 588453, 2011; further: potency means the concentration at half of the fitted maximal effect; nearly all actives have a fitted effect of over 65% in size
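Rat TrxR1 (90 nM in the dispensed reagent) was pre-reduced with 400 uM NADPH for 5 min at room temperature, then incubated with compound for 15 min. After 400 uM selenite was added, NADPH fluorescence (Ex 340/Em 450 nm) was followed for 8 min.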
Starred values were filed as active, the others as inactive; [ ] = another dose, or the depositor's remark. Unless noted, the call rests on the fitted dose curve; in most records, active means well fitted curve in the direction sought with a large enough effect; inconclusive means small, poorly fitted or top-dose-only effect, or another doubt; inactive means no such curve, though single readings can be large; an effect the other way counts as inactive or inconclusive. On the % scale 0 is the no-effect control and ±100 the full control effect.

`COc1ccccc1C(CCN(Cc1cccs1)C(C)=O)c1ccco1` (stereo not given) gave GALK inh 3.9%, FBPA coupling cs 5.7, Gal4-VP16 FLuc 2.2%, RORgamma inh inconclusive, TrxR1 substrate -1.5% and rTrxR1 inhibitor 44.7µM*.
Screening C/C(=N\Nc1nc2ccccc2[nH]1)c1ccc2c(c1)OCO2 returned GALK inh 0.4%, FBPA coupling cs -3.7, Gal4-VP16 FLuc 11.2µM*, RORgamma inh 3.16µM*, TrxR1 substrate -15.0% and rTrxR1 inhibitor -12.9%.
`CN(C)c1ccc(/C=C/c2nccc3ccccc23)cc1` gave TrxR1 substrate 10.5%[0.0914 µM] and rTrxR1 inhibitor 12.6%.
For CCOC(=O)c1c(SCCN2CCCCC2)n(-c2ccccc2)c(=S)n(-c2ccccc2)c1=O the results were TrxR1 substrate -4.4% and rTrxR1 inhibitor 17.8µM*.
`CC1CCCCN1S(=O)(=O)c1ccc(C(=O)Nc2nnc(-c3ccco3)o2)cc1` (stereo not given) gave GALK inh 0.5%, FBPA coupling cs 6.6, Gal4-VP16 FLuc 0.631µM*, RORgamma inh 0.708µM*, TrxR1 substrate -15.5% and rTrxR1 inhibitor inconclusive.
`COc1ccc(C(=O)N2CCN(C(=O)c3ccc(-c4ccccc4)cc3)CC2)cc1OC` gave GALK inh 13.1%, FBPA coupling cs 0.8, Gal4-VP16 FLuc 1.8%, RORgamma inh 22.3%, TrxR1 substrate 5.5%[57.1 µM] and rTrxR1 inhibitor 24.4%[57.1 µM].
`CCOc1cc(C2c3c(-c4cc(C)ccc4O)n[nH]c3C(=O)N2CCCOC(C)C)ccc1O` (stereo not given) gave TrxR1 substrate -11.2% and rTrxR1 inhibitor 3.2%.
For Cc1oc(-c2cccc(Cl)c2)nc1CN1CCCC(C(=O)NCCc2ccc(Cl)cc2)C1 (stereo not given) the results were TrxR1 substrate -0.4% and rTrxR1 inhibitor 28.4%.
Cc1cc(C)n(-c2ccc(C(=O)N3CCC(CO)(Cc4ccccc4)CC3)cc2)n1 was read as GALK inh -1.0%, FBPA coupling cs 3.3, Gal4-VP16 FLuc inconclusive, RORgamma inh 2.51µM*, TrxR1 substrate 4.0% and rTrxR1 inhibitor 13.0%.
Screening CCN(CC)CCn1c(=N)n(CC(O)COc2ccccc2C)c2ccccc21 (stereo not given) returned TrxR1 substrate 45.1% and rTrxR1 inhibitor 32.1%.
For NS(=O)(=O)c1ccc(N=Nc2c[nH]c(=O)c(O)c2)cc1 the results were GALK inh 11.9%, FBPA coupling cs -37.5*, Gal4-VP16 FLuc -12.3%, RORgamma inh -18.4%, TrxR1 substrate 1.6%[57.1 µM] and rTrxR1 inhibitor -23.4%[57.1 µM].
For OCC1(Cc2cccc(C(F)(F)F)c2)CCN(Cc2cc3ccccc3o2)CC1 the results were GALK inh -1.9%, FBPA coupling cs -1.3, Gal4-VP16 FLuc -17.0%, RORgamma inh -19.2%, TrxR1 substrate -9.1%[57.1 µM] and rTrxR1 inhibitor 16.8%[57.1 µM].
COc1ccc(C2NCCc3c2[nH]c2ccccc32)cc1COc1ccc(F)cc1 (stereo not given) was read as GALK inh -0.7%, FBPA coupling cs -4.5, Gal4-VP16 FLuc 8.91µM*, RORgamma inh 10µM*, TrxR1 substrate -6.9% and rTrxR1 inhibitor 2.2%.
`S=c1[nH]nc(CSCc2ccccc2Cl)n1-c1ccccc1` gave GALK inh -1.4%, FBPA coupling cs 2.4, Gal4-VP16 FLuc 6.31µM*, RORgamma inh 1µM*, TrxR1 substrate -3.4% and rTrxR1 inhibitor 0.9%.
Screening Cc1cc(Br)ccc1OCC(=O)NNC(=O)c1cnccn1 returned FBPA coupling cs -1.0, Gal4-VP16 FLuc inconclusive, RORgamma inh 8.91µM*, TrxR1 substrate -3.6% and rTrxR1 inhibitor 22.2%.
Clc1cnc(N/N=C/c2cccs2)c(Cl)c1 was read as GALK inh 2.9%, FBPA coupling cs -1.6, Gal4-VP16 FLuc inconclusive, RORgamma inh 7.94µM*, TrxR1 substrate 3.4% and rTrxR1 inhibitor 6.5%.
Screening CC(=O)Nc1ccc(-n2cc(-c3ccccc3)[nH]c2=S)cc1 returned GALK inh 10.2%, FBPA coupling cs 0.0, Gal4-VP16 FLuc -3.2%, RORgamma inh inconclusive, TrxR1 substrate -0.5% and rTrxR1 inhibitor -1.2%.
Screening Cc1ccc(C)c(NC(=S)c2ccccn2)c1 returned GALK inh -1.6%, FBPA coupling cs -0.5, Gal4-VP16 FLuc 1.26µM*, RORgamma inh 0.316µM*, TrxR1 substrate -10.7% and rTrxR1 inhibitor -26.6%.
`COc1ccccc1-c1nccc(NCc2cccnc2)n1` gave FBPA coupling cs 2.3, Gal4-VP16 FLuc -10.2% and RORgamma inh 15.2%.
Screening Cc1nn(-c2ccc(F)cc2)c(Cl)c1/C=N/NC(=O)c1ccc(O)cc1 returned GALK inh 13.4%, FBPA coupling cs 5.0, Gal4-VP16 FLuc 2.24µM*, RORgamma inh inconclusive, TrxR1 substrate 3.0%[57.1 µM] and rTrxR1 inhibitor 9.6%[57.1 µM].
COc1ccc(-n2c(-c3ccccc3)c[n+]3c2CCC3)cc1 was read as GALK inh -0.2%, FBPA coupling cs 1.8, Gal4-VP16 FLuc inconclusive, RORgamma inh inconclusive, TrxR1 substrate -14.9%[57.1 µM] and rTrxR1 inhibitor 28.5%[57.1 µM].
For Cc1ccc(/C=C/C(=O)N2CCN(S(=O)(=O)c3c(C)c(C)cc(C)c3C)CC2)o1 the results were GALK inh 0.1%, FBPA coupling cs 0.4, Gal4-VP16 FLuc inconclusive, RORgamma inh inconclusive, TrxR1 substrate -4.0%[11.4 µM] and rTrxR1 inhibitor -76.4%[57.1 µM].
For COc1ccc(-c2nn(-c3ccccc3)cc2/C=C/C(=O)NCCCn2ccnc2)cc1OC the results were GALK inh 2.2%, FBPA coupling cs 2.9, Gal4-VP16 FLuc -5.3%, RORgamma inh 2.2%, TrxR1 substrate 3.2%[57.1 µM] and rTrxR1 inhibitor -9.0%[57.1 µM].
Screening COc1ccc(CC(=O)n2[nH]c(=O)ccc2=O)cc1OC returned GALK inh -0.8%, FBPA coupling cs 3.9, Gal4-VP16 FLuc inconclusive, RORgamma inh inconclusive, TrxR1 substrate 11.4%[57.1 µM] and rTrxR1 inhibitor 3.55µM*.
For CCN(c1ccccc1)S(=O)(=O)c1cc(-c2onc(C)c2C)ccc1OC the results were TrxR1 substrate 4.4%[57.1 µM] and rTrxR1 inhibitor 11.0%[57.1 µM].
